Most compounds without a hit are left out; they make up all but 1.8% or so of the library.
TSHR antag = Antagonists of the Thyroid Stimulating Hormone Receptor: HTS campaign; Thyrotropin receptor (Homo sapiens), P16473; TSHR-expressing cells, TSH-stimulated cAMP HTRF, 2 h; stronger effect = lower value; activity change, negative = inhibition, % at 11.5 µM; actives 0.2% (n = 330,000); AID 504810, 2011;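 active = activity change below a set negative limit, meaning inhibition stronger than a set level, cut at about -70% in these data; inconclusive = activity change between two set negative limits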; note: % is set by controls: 0 for no effect and ±100 for the full control effect
Target sequence (P16473 whole entry, looked up): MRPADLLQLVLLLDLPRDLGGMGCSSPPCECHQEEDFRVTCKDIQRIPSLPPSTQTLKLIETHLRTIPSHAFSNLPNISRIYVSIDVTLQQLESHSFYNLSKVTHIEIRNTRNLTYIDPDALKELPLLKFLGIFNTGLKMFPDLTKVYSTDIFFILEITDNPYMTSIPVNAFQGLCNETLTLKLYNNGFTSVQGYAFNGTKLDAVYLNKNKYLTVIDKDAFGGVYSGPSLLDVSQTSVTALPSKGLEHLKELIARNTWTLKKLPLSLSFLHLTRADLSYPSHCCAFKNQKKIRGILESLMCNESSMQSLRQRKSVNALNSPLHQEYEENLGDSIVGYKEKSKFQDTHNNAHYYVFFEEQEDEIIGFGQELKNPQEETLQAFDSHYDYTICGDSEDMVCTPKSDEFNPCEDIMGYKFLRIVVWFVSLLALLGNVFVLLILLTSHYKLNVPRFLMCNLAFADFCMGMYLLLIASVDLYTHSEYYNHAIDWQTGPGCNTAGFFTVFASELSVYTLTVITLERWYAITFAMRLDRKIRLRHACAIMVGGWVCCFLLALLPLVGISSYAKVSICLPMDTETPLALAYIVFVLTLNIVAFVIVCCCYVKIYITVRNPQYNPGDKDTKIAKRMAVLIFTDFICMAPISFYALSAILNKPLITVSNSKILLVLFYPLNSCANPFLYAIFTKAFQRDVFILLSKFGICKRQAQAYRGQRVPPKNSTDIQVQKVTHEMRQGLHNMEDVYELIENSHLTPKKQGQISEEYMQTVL
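Freshly harvested TSHR cells receive pin-tooled compound, then EC80 TSH at 4nM final. After 2 hours at 37 deg C, antibody in lysis buffer and cAMP-d2 are added; 30 minutes at ambient temperature precede the HTRF read.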
GLP-1R agonist = qHTS of GLP-1 Receptor Agonists | Glucagon-like peptide 1 receptor (Homo sapiens), P43220 | HEK293 GLP-1R CRE-luciferase, luminescence, 4-6 h; cells express a hypersensitive GLP-1R form | Potency, µM (highest dose often 45.6 µM), for inactives: at the highest dose activation, usual class: activators | actives 0.007% (n = 380,000) | AID 624172, 2012; note: potency is the fitted concentration of half-maximal effect; % of control where 0% means no effect
PTHR1 ag = qHTS for PTHR1 Agonists: Primary Screen. Parathyroid hormone/parathyroid hormone-related peptide receptor (Homo sapiens), Q03431. HEK293 GP2 PTHR1 cells, GloSensor cAMP luminescence, 1 h. Potency, µM (titrated, usually from 115 µM), without a hit: at the top dose activation, usual class: activators. actives 0.075% (n = 410,000). AID 743266, 2014; note: potency is the fitted concentration of half-maximal effect; nearly all actives have a fitted effect of over 55% in size
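HEK-293-derived GP2 cells expressing PTHR1 and a GloSensor cAMP reporter, 3,000/well, plated overnight, given luciferin plus IBMX (each 0.5 mM as added) for 1 h at 37 °C, then compound for 1 h at 37 °C. Luminescence was read after 15 min at room temperature.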
GLP1R cytotox = qHTS of GLP-1 Receptor Inverse Agonists: Cytotox Screen. Potency, µM (titrated, usually from 38.3 µM), for inactives: at the highest dose activity change, negative = inhibition, actives largely listed as inhibitors. actives 0.13% (n = 410,000). AID 624418, 2012. HEK293 cAMP-luciferase reporter cells, luminescence, 24 h;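 note: loss of luciferase light is scored as toxicity; potency is the fitted concentration of half-maximal effect; % is set by controls: 0 for no effect and ±100 for the full control effect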
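Step one: seed cells (200 cells/uL, DMEM with 10% Nu serum, 1% pen-strep). Step two: 12-hour incubation at 37 deg C. Step three: pin 23 nL compound, incubate 24 hr. Step four: add luciferase reagent, read luminescence 12 min later.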
GLP1R inv ag = qHTS of GLP-1 Receptor Inverse Agonists (Inhibition Mode); HEK293 GLP-1R CRE-luciferase, luminescence, 24 h; GLP-1R form is constitutively active; actives 1.6% (n = 410,000); AID 624417, 2012; Glucagon-like peptide 1 receptor (Homo sapiens), P43220; Potency, µM (titrated, usually from 38.3 µM), for the others: at the top dose activity change, negative = inhibition, usual class: inhibitors; note: potency is the fitted concentration of half-maximal effect; % is set by controls: 0 for no effect and ±100 for the full control effect; nearly all actives have a fitted effect of over 55% in size
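Cells are plated, allowed 12 hours at 37 deg C, then treated with compounds for 24 hr before luciferase detection reagent is added and luminescence is read after 12 min at room temperature. The HEK293 line carries constitutively active GLP-1R with a cAMP-responsive reporter.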
* hit, by the source's call; i = inactive; ? = inconclusive; . = no result given; [ ] = dose if it differs, or a comment. Unless noted, calls come from the whole dose curve; as a rule, active = well fitted curve in the direction sought with a large enough effect; inconclusive = small, poorly fitted or top-dose-only effect, or another doubt; inactive = no such curve, though single readings can be large; an effect the other way counts as inactive or inconclusive.

SMILES | TSHR antag | GLP-1R agonist | PTHR1 ag | GLP1R cytotox | GLP1R inv ag
Cc1nnc(NC(=O)c2ccc3ccccc3c2)o1 | 10.8 | 2.4% | -24.2%[57.5 µM] | -17.5% | 11.2µM*
COc1ccc(N(CC(=O)NC2CC3CCC2C3)S(=O)(=O)c2ccc(C)cc2)cc1 (centres undefined) | -9.4 | 0.2% | -13.9% | -6.4% | 10µM*
CCOC(=O)CSc1nc2sc3c(c2c(=O)n1-c1ccc(C)cc1)CCN(C)C3 | -6.6 | -2.2% | ? | 4.4% | 3.1%
CCOC(=O)c1sc(N2C(=O)c3oc4ccc(C)cc4c(=O)c3C2c2ccccc2F)nc1C (centres undefined) | . | . | ? | 14.5% | 7.4%
O=C(NNc1cc(Cl)ccc1Cl)C1CCC1 | 0.6 | 5.2% | i | -25.2% | 3.16µM*
CCc1sc(Nc2cccc(Cl)c2)nc1-c1cc2cccc(OC)c2oc1=O | . | . | -0.2% | 0.5% | ?
O=C(Nc1cccc(C(F)(F)F)c1)c1cccnc1NCCc1ccccc1 | -0.4 | -2.2% | -18.1% | ? | 3.55µM*
CCc1ccc(OCC(=O)NC2CCCCC2)c(Br)c1 | 1.4 | 16.5% | -29.7% | 12.5% | ?
COc1cccc(-c2nc(S(=O)(=O)c3ccccc3)c(N3CCC(C)CC3)o2)c1 | . | . | -2.7% | 2.2% | ?
O=C(COc1ccc2c(c1)C(=O)CC1(CCCCC1)O2)NCc1ccccn1 | -9.7 | 33.2% | -16.5%[57.5 µM] | 24.3% | 0.0%
CCc1ncc(C(O)c2ccc(Cl)cc2)n1Cc1ccccc1 (centres undefined) | . | -8.0% | -18.7% | -4.2% | 8.91µM*
CCCc1cc(=O)[nH]c(Nc2ccc(C)c(O)c2)n1 | . | . | i | -0.3% | -3.0%
CCN(CC)CCNc1nc(-n2nc(C)cc2C)nc2sc3c(c12)CC(C)(C)OC3 | -6.7 | -1.8% | 5.9% | ? | 4.47µM*
Cc1ccc(NC(=O)Cn2c(=O)n(Cc3ccccc3)c(=O)c3sc4ccccc4c32)cc1 | . | . | -15.1% | -0.3% | 14.7%
CCCCN1C(=O)C(O)(CC(=O)c2ccco2)c2cc(Br)ccc21 (centres undefined) | -7.1 | 18.1% | -14.2% | 11.8% | ?
Cc1ccc(C(C(=O)NCC2CCCO2)N(Cc2ccccc2)C(=O)c2ccc(-c3ccccc3)[nH]2)o1 (centres undefined) | 2.3 | -2.3% | -8.3% | -26.9% | ?
CN1CCN(C(=O)CCCN2C(=O)/C(=C/c3cccc(Br)c3)SC2=S)CC1 | 16.1 | -5.7% | -7.9% | ? | 10µM*
CC(C)(C)OC(=O)N(CCc1ccccc1)Cc1ccccc1OCc1ccc(NC(=O)C2CCC2)cc1 | . | -2.3% | -14.0% | 1.9% | 3.55µM*
CCOc1ccc2oc(C(=O)NC3CCN(Cc4ccccc4)CC3)c(C)c2c1 | 3.4 | 8.7% | -34.0% | 0.6% | ?
Cc1noc(/C=C/c2ccco2)c1S(=O)(=O)N1CCC(C(=O)Nc2ccc(F)c(Cl)c2)CC1 | . | . | -56.3% | -11.2% | ?
O=c1[nH]c(C2CCN(S(=O)(=O)c3cccc(C(F)(F)F)c3)CC2)nc2c1nnn2Cc1cccc(F)c1 | -13.6 | 6.1% | i | ? | 7.94µM*
C=CC[C@H](CC(=O)NCCO)C(=O)N[C@H](COC(=O)[C@@H](CC=C)Cc1ccc(F)cc1)Cc1ccccc1 | 32.1 | 4.2% | i | ? | 10µM*
COc1ccc(CNc2ncnc3onc(-c4ccc(F)cc4)c23)cc1 | . | . | ? | -2.4% | ?
CC(C)c1ccccc1NC(=O)Nc1nc(C(N)Cc2ccc(C(F)(F)F)cc2)cs1 (centres undefined) | . | -23.1% | i | ? | 12.6µM*
O=C(NCCCN1CCOCC1)c1ccc2c(c1)N(Cc1ccc(Cl)cc1)C(=O)c1ccccc1S2=O (centres undefined) | -97.3* | -3.2% | -15.2% | -1.4% | 20.1%
SMILES | TSHR antag | GLP-1R agonist | PTHR1 ag | GLP1R cytotox | GLP1R inv ag
CCc1ccc(N(CC)C(=O)c2cc3c(=O)oc4ccc(C)cc4c3s2)cc1 | . | -1.4% | -0.6% | -8.8% | 5.0%
O=C(Nc1ccc(F)c(F)c1)c1cc(S(=O)(=O)NC2CCCC2)ccc1F | . | . | i | -2.7% | 10µM*
N#C/C(=C1/SC[C@@H](c2ccc(Cl)cc2Cl)S1)n1ccnc1 | . | 8.5% | . | . | .
Cc1ccc(C)c(NC(=O)CCN2CCc3ccccc3C2)c1 | 1.1 | 6.0% | i | 2.9% | 11.2µM*
O=C(N/N=C/c1ccccc1)c1sccc1OCc1ccc(F)cc1 | -1.6 | 11.1% | -36.1%[57.5 µM] | -20.1% | 8.91µM*
CCS(=O)(=O)c1ncc(Cl)c(C(=O)Nc2ccc(S(=O)(=O)N3CCC(C)CC3)cc2)n1 | -78.0* | -6.7% | -18.7% | 6.1% | ?
O=C(NCC(c1ccco1)N1CCc2ccccc21)c1ccc([N+](=O)[O-])cc1 (centres undefined) | -4.8 | -9.5% | -21.0% | -5.3% | ?
Cc1ccc(CNC(=O)CCc2c(C)nn(-c3ccc(N4CCCCC4)nn3)c2C)cc1 | . | . | -19.8% | 1.0% | 5.5%
COc1ccccc1NS(=O)(=O)c1cccc(C(=O)NCC(c2ccccc2OC)N2CCCC2)c1 (centres undefined) | 34.8 | 5.3% | -17.9% | 11.2% | ?
CCn1c(SCC(=O)N2CCCc3ccccc32)nnc1-c1c[nH]c2ccccc12 | -5.6 | -4.3% | -35.3%[57.5 µM] | -21.0% | 2.51µM*
COCCN1C(=O)C(CC(=O)Nc2ccc(C(=O)O)cc2)SC1=Nc1ccccc1 (centres undefined) | 8.7 | -4.9% | -10.6% | 0.7% | -3.9%
CC1=CC(C)(C)n2c(O)c(N=NC(N)=S)c3cccc1c32 | -14.8 | 0.9% | -6.4% | ? | 4.47µM*
O=C(NCC1CCCO1)C(c1cccs1)N(Cc1ccccc1Cl)C(=O)c1ccc(-c2ccccc2)[nH]1 (centres undefined) | -3.8 | -16.1% | i | -0.2% | 2.51µM*
CC(C)=CCC/C(C)=C\CC/C(C)=C\CC/C(C)=C\CC1=C(C)C(=O)c2ccccc2C1=O | . | 1.2% | . | . | .
COc1ccc(/C=N/OCC(=O)NC(c2ccccc2)c2ccccc2)c(OC)c1 | 4.0 | 0.9% | -24.2% | 1.5% | 8.91µM*
Cc1cc(C(=O)COC(=O)C2=COCCO2)c(C)n1-c1ccc2c(c1)OCO2 | -4.7 | 0.0% | -3.4%[57.5 µM] | -15.2% | ?
O=C(c1ccc2c(c1)N(Cc1ccc(Cl)cc1)C(=O)c1ccccc1S2=O)N1CCOCC1 (centres undefined) | . | -0.9% | -89.5% | -2.9% | 21.2%
CN(C)S(=O)(=O)c1ccc2c(c1)N(CC(=O)Nc1ccc(OC(F)(F)F)cc1)C(=O)CS2 | . | . | i | -7.1% | ?
O=C(NCc1ccc(Cl)cc1)c1cnc2sc(N3CCCCCC3)nn2c1=O | . | . | -18.7% | 3.8% | 9.7%
Cc1cccc(C)c1NC(=S)N(CCN1CCCCCC1)Cc1ccco1 | 7.3 | 0.4% | -17.9% | -17.5% | 10µM*
